Screening data (PubChem BioAssay)
The list is not random: actives were taken first. Their share in the collection is about 1.5%.
Mac1 fbg inh: inhibitors of CD11b/CD18 adhesion to fibrinogen, primary screen, K562 cells, luminescence; AID 1497, 2009; 93,000 compounds, 0.54% hits; ATPlite luminescence; Mn2+ added to activate the integrin; inhibition, % at 10 µM;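 active = primary inhibition of 50% or more at 10 µM, then 40% or more on retest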
PLAP act: PLAP enzyme activators, biochemical, luminescence, HTS; purified PLAP enzyme, luminescent substrate read-out; stronger effect = higher value; activation fold at 20 µM; 96,000 compounds, 1.2% hits; in the data active = activation fold above about 2
HePTP inhibitor: inhibitors of human HePTP phosphatase, primary screen, biochemical, absorbance, leukemia target; Tyrosine-protein phosphatase non-receptor type 7 (Homo sapiens), P35236; recombinant HePTP phosphatase activity, OD absorbance; 110,000 compounds, 0.64% hits; inhibition, % at 20 µM; in the data active = inhibition above about 50%;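 note: plate controls were vehicle for no effect and reference inhibitor for full effect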
Target sequence (P35236 whole entry, looked up): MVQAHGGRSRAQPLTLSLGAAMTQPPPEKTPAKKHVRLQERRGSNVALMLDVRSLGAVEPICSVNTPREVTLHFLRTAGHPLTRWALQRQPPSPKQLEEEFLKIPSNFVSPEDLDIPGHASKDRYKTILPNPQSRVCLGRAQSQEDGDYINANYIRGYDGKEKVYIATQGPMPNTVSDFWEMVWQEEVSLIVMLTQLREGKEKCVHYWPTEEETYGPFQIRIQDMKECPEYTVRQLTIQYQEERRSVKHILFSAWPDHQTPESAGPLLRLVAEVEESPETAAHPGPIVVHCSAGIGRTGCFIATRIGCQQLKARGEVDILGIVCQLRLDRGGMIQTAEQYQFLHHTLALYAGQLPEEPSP
CD11b adhes enh: enhancers of CD11b/CD18 adhesion to fibrinogen, primary screen, K562 cells, luminescence. Integrin beta-2 (Homo sapiens) + Integrin alpha-M (Homo sapiens), P05107+P11215. ATPlite luminescence. activation, % at 10 µM. 93,000 compounds, 0.07% hits. AID 1499, 2009;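 active = 10 µM primary screen giving 50% or more activity, confirmed by 40% or more on retest at that dose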
* hit, by the source's call; x = no result shown.

SMILES | Mac1 fbg inh | PLAP act | HePTP inhibitor | CD11b adhes enh
N/C(=N\c1nc(CSc2ccc(Cl)cc2)cc(=O)[nH]1)Nc1cccc2ccccc12 | 3 | 1.5 | x | -6
CCOC(=O)c1c(NC(=O)c2cccnc2)sc(C(C)=O)c1C | 4 | x | x | -5
COC(=O)Cc1ccc(NC(=O)c2ccc(C(C)(C)C)cc2)cc1 | 59* | 0.8 | x | -8
CC(=O)c1sc(NC(=O)c2ccc(Cn3cc(Br)cn3)o2)nc1C | -32 | 1.2 | 14 | -2
C=CCNC(=S)NNC(=O)C(CCC(C)C)CC(C)O (centres undefined) | 2 | 2.7* | x | 1
O=C(O)CCCCCN1C(=O)C(=O)/C(=C(/O)c2ccc(Cl)cc2)C1c1ccc2c(c1)OCO2 (centres undefined) | x | x | -6 | x
O=C1C(=O)N(Cc2ccccc2)C(c2cccc(F)c2)/C1=C(/O)c1ccccc1 (centres undefined) | x | x | 11 | x
CCOCCCN(C(=O)Nc1ccc(CC)cc1)C1CCN(C(C)=O)CC1 | 3 | 1.2 | -11 | -6
C=CCN1C(=O)/C(=C\c2ccc(-c3cccc([N+](=O)[O-])c3)o2)C(=O)NC1=S | x | x | 96* | x
O=C1CC(c2cc3c(cc2Cl)OCO3)c2cc(Br)c3ccccc3c2N1 (centres undefined) | x | x | -2 | x
Cc1cc(Nc2ccc(N)c(C)c2)ccc1N | x | x | -8 | x
CC(=O)Nc1cc(-c2ccc(C)cc2)nn1Cc1ccccc1 | x | x | 104* | x
O=C(Nc1ncn[nH]1)c1ccc(Cl)c(S(=O)(=O)N2CCCCCC2)c1 | -11 | 2.1* | x | -2
c1ccc(N2CCN(Cc3ccnc4ccccc34)CC2)cc1 | 76* | 0.9 | 4 | -8
CC1=NN(c2ccc(Cl)c(C(=O)O)c2)C(=O)/C1=C\c1ccco1 | x | x | 73* | x
CCCCCCOC(=O)c1ccc(NC(=O)c2cc(OC)c(OC)c(OC)c2Br)cc1 | 24 | 2* | x | -1
CCOC(=O)c1ccc(CSc2nnc(C)n2N)o1 | 2 | 0.9 | x | -2
Cc1cc(N2CCCCC2)nc2ccc(NC(=O)CCC(=O)NCCC(C)C)cc12 | -30 | 2.2* | x | 1
COc1ccccc1NC(=O)Cc1nn(C)c(=O)c2ccccc12 | 64* | 0.9 | 1 | -3
Cc1oc(-c2ccccc2F)nc1CN1CCC(C(=O)NC2CCCCCCC2)CC1 | -4 | 2* | 4 | -4
Cc1ccc(OCC(=O)N(C)c2ccccc2)c(C)c1 | x | x | 5 | x
Cc1ccc(Nc2nc3nonc3[nH]c2=O)cc1C | 100* | 1.4 | 11 | -11
CCc1ccc(N2CC(C(=O)Nc3ccc(C)c(S(=O)(=O)N4CCOCC4)c3)CC2=O)cc1 (centres undefined) | 10 | 2* | x | 3
CC(=O)CC(=O)Nc1cc(Cl)ccc1C | x | x | 10 | x
CCOC(=O)c1cc(-c2ccc(/C=N\n3cnnc3)o2)ccc1Cl | 1 | 0.9 | -6 | -4
SMILES | Mac1 fbg inh | PLAP act | HePTP inhibitor | CD11b adhes enh
Cc1onc(-c2c(F)cccc2Cl)c1C(=O)NC1CCSC1=O (centres undefined) | 12 | 2.1* | x | -2
COc1cc(CNCCc2c[nH]c3ccccc23)ccc1OCc1ccccc1F | 15 | 1.5 | x | -2
COCCCNC(=S)NNC(=S)Nc1ccc(F)cc1F | -6 | 2.7* | x | -2
COc1ccc(C(=O)Nc2nc3ccccc3[nH]2)cc1OC | x | x | 7 | x
C/C(=N\N=C1/NC(=O)C(CC(=O)O)S1)c1ccccc1 (centres undefined) | x | x | 1 | x
COc1cccc(NC(=S)NNC(=O)c2c([N+](=O)[O-])c(C)nn2C)c1 | -11 | 2.1* | x | -3
COc1ccc(/C=N/Nc2nncc(=O)[nH]2)cc1OC | x | x | 9 | x
CCCN(CCC)c1ncnc2nc[nH]c12 | 5 | 2.3* | 1 | 1
Cc1c(NC(=S)NC(=O)/C=C/c2ccccc2)cccc1-c1nc2ncccc2o1 | x | x | -8 | x
Oc1cccc(/C=N\N2CCN(c3ccccc3)CC2)c1 | x | x | 1 | x
CN(C)Cc1nc2c(c(=O)[nH]1)C(C)(C)Cc1ccccc1-2 | -11 | 2.3* | x | 0
COc1ccc(-c2cc(C(=O)NCCc3ccccc3)c3ccccc3n2)c(OC)c1 | x | x | 26 | x
O=[N+]([O-])c1ccc(N/C(=N/S(=O)(=O)c2ccccc2)c2ccccc2)cc1 | x | x | 1 | x
CN(C1=NC(=O)/C(=C\C=C\c2ccccc2)S1)c1ccc(O)cc1 | x | x | -2 | x
CCC(=O)Nc1nc(C)c(-c2csc(Nc3ccc(S(=O)(=O)Nc4cc(C)on4)cc3)n2)s1 | -12 | 1.5 | x | 0
CN(C)CCCNCCCc1ccc(C(C)(C)C)cc1 | x | x | 1 | x
COc1ccc(CSC(=N)N)cc1[N+](=O)[O-] | -43 | 2.7* | x | 0
